Data on six molecules can be found in ChEMBL document CHEMBL1961873, “Compounds: GSK PKIS; Assays: Nanosyn kinase panel” (2012).

Assay [1] addresses MAP/microtubule affinity-regulating kinase 3 (Homo sapiens) (UniProt P27448). The conditions noted are these: at 1 µM.
For assay [2], the target named is T1, MAP/microtubule affinity-regulating kinase 4 (Homo sapiens) (UniProt Q96L34).
T1 sequence (whole entry): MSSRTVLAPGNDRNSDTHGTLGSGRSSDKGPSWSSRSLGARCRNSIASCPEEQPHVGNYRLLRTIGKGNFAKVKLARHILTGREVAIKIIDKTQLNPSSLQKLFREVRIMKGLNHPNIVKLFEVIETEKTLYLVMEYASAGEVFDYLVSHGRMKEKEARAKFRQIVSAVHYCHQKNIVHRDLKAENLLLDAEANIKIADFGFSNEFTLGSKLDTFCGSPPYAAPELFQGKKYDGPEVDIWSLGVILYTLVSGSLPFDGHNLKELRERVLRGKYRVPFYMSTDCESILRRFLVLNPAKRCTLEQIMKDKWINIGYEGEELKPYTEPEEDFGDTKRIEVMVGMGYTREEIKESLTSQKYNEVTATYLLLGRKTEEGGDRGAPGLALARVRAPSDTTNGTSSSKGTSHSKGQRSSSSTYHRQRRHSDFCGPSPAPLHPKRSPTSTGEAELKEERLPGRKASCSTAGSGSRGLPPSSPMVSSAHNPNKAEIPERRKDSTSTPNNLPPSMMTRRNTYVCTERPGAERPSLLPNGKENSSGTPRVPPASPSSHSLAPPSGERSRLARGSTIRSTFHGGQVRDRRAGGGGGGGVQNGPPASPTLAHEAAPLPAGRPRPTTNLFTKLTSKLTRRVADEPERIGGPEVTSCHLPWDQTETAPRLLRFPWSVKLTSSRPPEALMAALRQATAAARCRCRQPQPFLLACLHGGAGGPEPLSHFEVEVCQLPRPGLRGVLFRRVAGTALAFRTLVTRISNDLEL
The conditions noted are these: at 0.1 µM.

Assay [3] concerns the target T1, MAP/microtubule affinity-regulating kinase 4 (Homo sapiens). The conditions noted are these: at 1 µM.
Assay [4] addresses Maternal embryonic leucine zipper kinase (Homo sapiens) (UniProt Q14680). Particulars: at 0.1 µM.
Assay [5] shares this target. Particulars: at 1 µM.
The target of assay [6] is MAP kinase-interacting serine/threonine-protein kinase 1 (Homo sapiens) (UniProt Q9BUB5). Particulars: at 0.1 µM.
MAP kinase-interacting serine/threonine-protein kinase 1 (Homo sapiens), sequence (Q9BUB5 whole entry, looked up): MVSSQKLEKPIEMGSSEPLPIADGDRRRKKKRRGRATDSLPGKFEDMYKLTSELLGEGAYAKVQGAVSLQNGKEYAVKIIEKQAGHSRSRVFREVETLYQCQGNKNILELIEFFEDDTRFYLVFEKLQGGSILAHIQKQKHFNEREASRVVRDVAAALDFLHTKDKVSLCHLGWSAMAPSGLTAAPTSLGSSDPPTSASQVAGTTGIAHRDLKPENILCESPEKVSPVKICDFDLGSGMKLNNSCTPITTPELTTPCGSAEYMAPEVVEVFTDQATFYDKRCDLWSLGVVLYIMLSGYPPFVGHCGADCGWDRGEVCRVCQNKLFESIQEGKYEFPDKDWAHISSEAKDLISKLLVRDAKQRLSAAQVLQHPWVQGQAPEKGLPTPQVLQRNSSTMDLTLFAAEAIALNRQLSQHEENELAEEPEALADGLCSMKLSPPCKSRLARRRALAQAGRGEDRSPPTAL
Assay [7] has the same target. Particulars: at 1 µM.
Assay [8] concerns the target MAP kinase-interacting serine/threonine-protein kinase 2 (Homo sapiens) (UniProt Q9HBH9). The conditions noted are these: at 0.1 µM.
For assay [9] the target is unchanged. The conditions noted are these: at 1 µM.
Assay [10] concerns the target Serine/threonine-protein kinase MARK2 (Homo sapiens) (UniProt Q7KZI7). The conditions noted are these: at 0.1 µM.
Assay [11] shares this target. Particulars: at 1 µM.
Assay [12] has as its target PAS domain-containing serine/threonine-protein kinase (Homo sapiens) (UniProt Q96RG2). The conditions noted are these: at 0.1 µM.
Assay [13] has the same target. Particulars: at 1 µM.
For assay [14], the target named is Phosphorylase b kinase gamma catalytic chain, skeletal muscle/heart isoform (Homo sapiens) (UniProt Q16816). Particulars: at 0.1 µM.
Assay [15] has the same target. The conditions noted are these: at 1 µM.
Assay [16] deals with T2, Phosphorylase b kinase gamma catalytic chain, liver/testis isoform (Homo sapiens) (UniProt P15735).
T2 sequence (whole entry): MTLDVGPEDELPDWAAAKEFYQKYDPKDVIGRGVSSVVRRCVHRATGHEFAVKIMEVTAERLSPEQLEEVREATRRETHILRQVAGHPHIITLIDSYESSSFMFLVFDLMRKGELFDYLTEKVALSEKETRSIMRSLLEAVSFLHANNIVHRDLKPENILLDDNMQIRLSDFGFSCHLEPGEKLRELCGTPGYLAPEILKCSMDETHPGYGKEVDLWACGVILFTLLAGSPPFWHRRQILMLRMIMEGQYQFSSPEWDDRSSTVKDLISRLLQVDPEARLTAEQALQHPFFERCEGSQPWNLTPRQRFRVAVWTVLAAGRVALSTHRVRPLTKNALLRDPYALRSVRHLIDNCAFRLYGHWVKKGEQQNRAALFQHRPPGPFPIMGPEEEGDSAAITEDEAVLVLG
The conditions noted are these: at 0.1 µM.

In assay [17] the target is T2, Phosphorylase b kinase gamma catalytic chain, liver/testis isoform (Homo sapiens). Particulars: at 1 µM.
In assay [18] the target is Serine/threonine-protein kinase pim-1 (Homo sapiens) (UniProt P11309). The conditions noted are these: at 0.1 µM.
For assay [19] the target is unchanged. The conditions noted are these: at 1 µM.
The target of assay [20] is Serine/threonine-protein kinase pim-2 (Homo sapiens) (UniProt Q9P1W9). Particulars: at 0.1 µM.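 Further: reported value is the mean percent inhibition of PIM2, measured in the GSK PKIS kinase inhibitor set screen.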
Serine/threonine-protein kinase pim-2 (Homo sapiens), sequence (Q9P1W9 whole entry, looked up): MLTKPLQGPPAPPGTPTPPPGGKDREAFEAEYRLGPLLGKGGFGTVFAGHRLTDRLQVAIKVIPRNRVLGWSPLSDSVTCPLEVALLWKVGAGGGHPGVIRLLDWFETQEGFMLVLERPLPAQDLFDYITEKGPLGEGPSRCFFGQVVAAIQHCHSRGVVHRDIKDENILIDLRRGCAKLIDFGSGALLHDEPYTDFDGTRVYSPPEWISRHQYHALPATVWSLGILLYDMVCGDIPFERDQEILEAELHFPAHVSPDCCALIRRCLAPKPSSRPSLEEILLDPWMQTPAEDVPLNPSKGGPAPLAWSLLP

MAP kinase-interacting serine/threonine-protein kinase 2 (Homo sapiens), sequence (Q9HBH9 whole entry, looked up): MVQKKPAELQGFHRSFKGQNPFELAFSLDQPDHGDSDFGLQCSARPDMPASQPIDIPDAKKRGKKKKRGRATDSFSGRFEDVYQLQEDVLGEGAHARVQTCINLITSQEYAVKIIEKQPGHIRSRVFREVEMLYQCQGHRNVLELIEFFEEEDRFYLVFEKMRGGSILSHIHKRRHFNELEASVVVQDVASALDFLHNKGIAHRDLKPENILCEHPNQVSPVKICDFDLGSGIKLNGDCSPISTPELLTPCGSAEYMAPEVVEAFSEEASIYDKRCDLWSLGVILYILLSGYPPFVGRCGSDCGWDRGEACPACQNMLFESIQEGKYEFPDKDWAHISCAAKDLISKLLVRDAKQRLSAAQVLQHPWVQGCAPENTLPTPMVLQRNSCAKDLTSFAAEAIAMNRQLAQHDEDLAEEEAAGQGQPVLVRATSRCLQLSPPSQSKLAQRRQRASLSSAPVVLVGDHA
PAS domain-containing serine/threonine-protein kinase (Homo sapiens), sequence (Q96RG2 whole entry, the tested form may be a part): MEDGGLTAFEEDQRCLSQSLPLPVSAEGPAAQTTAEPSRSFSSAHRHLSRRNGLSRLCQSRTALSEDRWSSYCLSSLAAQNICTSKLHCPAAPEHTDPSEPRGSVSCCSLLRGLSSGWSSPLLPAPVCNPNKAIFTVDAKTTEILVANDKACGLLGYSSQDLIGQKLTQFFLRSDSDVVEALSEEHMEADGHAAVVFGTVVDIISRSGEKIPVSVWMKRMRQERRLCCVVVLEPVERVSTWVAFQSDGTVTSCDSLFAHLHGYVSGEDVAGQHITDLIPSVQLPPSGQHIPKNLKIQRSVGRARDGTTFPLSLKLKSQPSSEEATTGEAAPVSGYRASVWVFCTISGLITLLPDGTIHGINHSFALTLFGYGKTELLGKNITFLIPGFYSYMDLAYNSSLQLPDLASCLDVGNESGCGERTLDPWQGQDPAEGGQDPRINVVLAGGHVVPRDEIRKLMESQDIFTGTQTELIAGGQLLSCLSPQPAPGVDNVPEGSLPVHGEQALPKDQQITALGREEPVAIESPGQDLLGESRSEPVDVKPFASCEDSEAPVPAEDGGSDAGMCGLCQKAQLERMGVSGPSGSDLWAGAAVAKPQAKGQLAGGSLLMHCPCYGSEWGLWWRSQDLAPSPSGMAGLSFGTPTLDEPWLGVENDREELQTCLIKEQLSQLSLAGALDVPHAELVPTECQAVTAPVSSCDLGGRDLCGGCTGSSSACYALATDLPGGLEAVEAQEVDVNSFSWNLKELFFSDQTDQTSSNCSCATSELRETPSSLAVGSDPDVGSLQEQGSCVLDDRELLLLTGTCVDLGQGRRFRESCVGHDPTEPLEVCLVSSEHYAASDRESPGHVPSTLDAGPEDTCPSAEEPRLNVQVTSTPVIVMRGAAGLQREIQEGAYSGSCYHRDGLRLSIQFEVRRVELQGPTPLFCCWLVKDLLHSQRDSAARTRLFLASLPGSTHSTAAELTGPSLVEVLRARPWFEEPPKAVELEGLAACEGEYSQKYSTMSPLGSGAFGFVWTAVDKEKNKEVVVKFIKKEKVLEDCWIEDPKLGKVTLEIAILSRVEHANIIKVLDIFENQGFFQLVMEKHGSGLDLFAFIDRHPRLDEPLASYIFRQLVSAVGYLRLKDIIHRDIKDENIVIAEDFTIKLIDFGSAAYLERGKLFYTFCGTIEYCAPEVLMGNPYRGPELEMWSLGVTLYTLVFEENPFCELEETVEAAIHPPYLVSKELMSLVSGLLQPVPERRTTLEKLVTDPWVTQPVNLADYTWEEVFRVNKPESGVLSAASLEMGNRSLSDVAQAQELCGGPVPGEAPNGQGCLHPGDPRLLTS
MAP/microtubule affinity-regulating kinase 3 (Homo sapiens), sequence (P27448 whole entry, looked up): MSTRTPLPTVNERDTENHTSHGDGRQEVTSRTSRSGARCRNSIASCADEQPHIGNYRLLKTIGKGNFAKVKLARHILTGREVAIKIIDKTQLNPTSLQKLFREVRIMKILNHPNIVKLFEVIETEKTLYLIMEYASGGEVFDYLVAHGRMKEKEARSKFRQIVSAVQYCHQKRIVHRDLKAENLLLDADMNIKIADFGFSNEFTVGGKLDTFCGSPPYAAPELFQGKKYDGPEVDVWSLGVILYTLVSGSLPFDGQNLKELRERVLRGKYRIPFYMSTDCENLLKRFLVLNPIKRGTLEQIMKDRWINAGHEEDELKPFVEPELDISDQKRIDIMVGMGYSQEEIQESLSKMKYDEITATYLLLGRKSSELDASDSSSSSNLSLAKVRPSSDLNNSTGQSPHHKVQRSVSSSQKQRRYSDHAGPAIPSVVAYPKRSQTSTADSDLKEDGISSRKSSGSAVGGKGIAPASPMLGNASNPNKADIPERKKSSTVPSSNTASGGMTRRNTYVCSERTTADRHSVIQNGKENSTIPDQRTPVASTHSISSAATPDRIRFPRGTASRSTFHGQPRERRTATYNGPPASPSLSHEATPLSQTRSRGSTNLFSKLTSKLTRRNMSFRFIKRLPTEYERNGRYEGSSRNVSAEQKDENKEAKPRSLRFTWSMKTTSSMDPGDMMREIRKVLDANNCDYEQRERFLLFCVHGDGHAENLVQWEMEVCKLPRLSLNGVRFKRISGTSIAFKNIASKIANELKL
Serine/threonine-protein kinase MARK2 (Homo sapiens), sequence (Q7KZI7 whole entry): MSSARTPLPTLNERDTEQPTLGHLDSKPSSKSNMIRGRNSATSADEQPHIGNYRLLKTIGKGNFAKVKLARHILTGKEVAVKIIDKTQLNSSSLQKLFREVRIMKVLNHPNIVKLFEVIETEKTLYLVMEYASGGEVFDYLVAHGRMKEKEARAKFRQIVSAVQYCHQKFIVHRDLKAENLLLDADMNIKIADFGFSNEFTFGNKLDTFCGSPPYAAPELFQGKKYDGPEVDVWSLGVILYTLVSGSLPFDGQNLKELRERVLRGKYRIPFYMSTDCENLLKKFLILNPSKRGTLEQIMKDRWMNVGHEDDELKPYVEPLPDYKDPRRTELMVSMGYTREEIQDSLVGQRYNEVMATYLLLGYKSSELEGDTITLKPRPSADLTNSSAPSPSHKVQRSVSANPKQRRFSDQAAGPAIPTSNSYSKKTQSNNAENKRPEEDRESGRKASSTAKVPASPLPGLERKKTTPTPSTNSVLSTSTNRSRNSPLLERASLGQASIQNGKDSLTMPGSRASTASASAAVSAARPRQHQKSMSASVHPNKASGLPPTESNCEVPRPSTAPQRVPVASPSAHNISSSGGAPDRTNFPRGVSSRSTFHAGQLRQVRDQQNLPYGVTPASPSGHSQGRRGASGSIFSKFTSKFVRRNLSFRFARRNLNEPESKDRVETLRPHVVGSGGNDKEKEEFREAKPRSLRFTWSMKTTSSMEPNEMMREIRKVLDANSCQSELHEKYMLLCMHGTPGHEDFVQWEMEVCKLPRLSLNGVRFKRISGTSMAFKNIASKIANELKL
Maternal embryonic leucine zipper kinase (Homo sapiens), sequence (Q14680 whole entry, looked up): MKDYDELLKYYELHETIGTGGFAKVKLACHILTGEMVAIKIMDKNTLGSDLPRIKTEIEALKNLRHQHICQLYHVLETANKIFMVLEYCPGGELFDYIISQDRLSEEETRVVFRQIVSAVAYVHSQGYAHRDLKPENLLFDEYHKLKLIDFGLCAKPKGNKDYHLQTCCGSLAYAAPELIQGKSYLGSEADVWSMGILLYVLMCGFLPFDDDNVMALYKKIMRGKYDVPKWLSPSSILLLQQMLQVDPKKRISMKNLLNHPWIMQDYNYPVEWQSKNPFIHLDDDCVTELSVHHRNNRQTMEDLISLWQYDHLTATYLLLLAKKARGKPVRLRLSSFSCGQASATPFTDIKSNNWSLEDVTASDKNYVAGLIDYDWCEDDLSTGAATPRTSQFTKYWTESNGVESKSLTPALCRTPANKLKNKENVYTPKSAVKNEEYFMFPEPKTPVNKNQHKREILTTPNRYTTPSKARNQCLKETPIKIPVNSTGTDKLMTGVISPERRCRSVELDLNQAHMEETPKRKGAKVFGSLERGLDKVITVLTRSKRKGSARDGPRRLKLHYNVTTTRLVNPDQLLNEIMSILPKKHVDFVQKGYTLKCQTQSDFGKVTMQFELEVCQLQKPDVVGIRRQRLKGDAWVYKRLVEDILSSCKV

A word on the inhibition: it is the change of the read-out against control, counted positive when it falls. Consider `Clc1ccc(-c2nn3ncccc3c2-c2ccnc(Nc3ccccc3)n2)cc1`, for which the inhibition was 8.43% in assay [1]; 0.1% in [2]; 1.26% in assay [3]; 2.47% in assay [4]; 1.1% in [5]; 0.8% in assay [6]. Besides, the inhibition is 3.07% in assay [7]; 0.53% in assay [8]; 1.38% in [9]; 0.74% in assay [10]; 0.63% in assay [11]; -0.14% in [12]. The inhibition stood at 0.05% in assay [13]; 1.22% in [14]; 3.66% in [15]; 0.85% in assay [16]; 0.51% in assay [17]; 0.13% in assay [18]. The figures for the inhibition in assay [19] and in [20] were 0.33% and 0.34%, respectively.

With `Fc1cccc(COc2ccc(Nc3ncnc4sc(-c5ccco5)cc34)cc2Cl)c1`, the inhibition in assay [1] amounted to 4.54%; in [2] it was 2.34%; in assay [3], 3.94%; in assay [4] it was 5.07%; in assay [5], 1.45%; in [6], 1.99%. Moreover, the inhibition in [7] is 10.1%; in assay [8], -0.22%; in assay [9], 15.1%; in assay [10], 1.08%; in assay [11] it was 2.25%; in assay [12], -0.19%. The inhibition in assay [13] was 0.63%; in assay [14], 5.6%; in [15] it was 5.83%; in assay [16], 4.96%; in [17], 5.36%; in [18], -0.57%. The results for the inhibition in assay [19] and in assay [20] were 0.55% and 0.56%, respectively.

Turning to `O=C(O[C@H]1CN[C@H](C#Cc2cc3ncnc(Nc4ccc(Cc5ccccc5)cc4)c3s2)C1)N1CCOCC1`, the inhibition is 2.78% in assay [1]; 1.7% in [2]; 0.44% in assay [3]; 0.46% in assay [4]; -1.31% in assay [5]; 2.67% in assay [6]. The inhibition in assay [7] was 7.67%; in [8] it was 9.26%; in assay [9], 48.1%; in assay [10] it was -0.11%; in [11], 0.4%; in [12], 0.94%. Also, the inhibition came to 0.47% in assay [13]; 3.11% in assay [14]; 3.13% in [15]; 3.27% in assay [16]; 2.45% in [17]; 1.81% in assay [18]. In addition, the figures for the inhibition in [19] and in [20] were 0.55% and 0.21%, respectively.

Turning to `CCN(CC)S(=O)(=O)c1ccc(OC)c(Nc2ncc(-c3ccccc3)o2)c1`, the inhibition in assay [1] is 18.7%; in assay [2], -1.02%; in assay [3], 0.8%; in [4] it was -0.34%; in assay [5] it was 7.01%; in assay [6] it was 1.28%. In addition, the inhibition in assay [7] is 5.6%; in assay [8] it was 1.51%; in assay [9] it was 2.53%; in assay [10], 0.71%; in [11] it was 0.33%; in [12], 1.24%. In addition, the inhibition in assay [13] is 1.76%; in assay [14] it was -0.59%; in [15], 12.3%; in assay [16], 2.23%; in assay [17], 2.3%; in assay [18] it was 1.35%. The inhibition in assay [19] is 0.97%; in assay [20], -0.31%.

Take `O=S(=O)(CCNCc1ccc(-c2ccc3ncnc(Nc4ccc(OCc5cccc(F)c5)c(Cl)c4)c3c2)o1)c1ccccc1`: the inhibition in assay [1] came out at 5.8%; in assay [2], 3.85%; in assay [3], 2.5%; in assay [4], 5.2%; in assay [5] it was 3.07%; in assay [6], 2.9%. Further, the inhibition in [7] was 5.96%; in [8], 0.8%; in assay [9], 4.95%; in assay [10], 0.66%; in assay [11] it was -0.14%; in assay [12] it was -0.06%. The inhibition was 0.32% in assay [13]; 5.41% in assay [14]; 9.29% in assay [15]; 7.91% in assay [16]; 7.71% in [17]; -0.13% in [18]. Moreover, the inhibition in [19] was found to be 1.9%; in assay [20], 0.44%.

`NS(=O)(=O)c1ccc(Nc2ncc(-c3ccccc3)o2)cc1`: the inhibition in [1] was 12.2%; in assay [2], 2.7%; in assay [3] it was 10.9%; in assay [4], 1.52%; in assay [5], 0.94%; in assay [6], 4.26%. In addition, the inhibition in assay [7] was 21.3%; in assay [8], 3.92%; in assay [9], 18.9%; in assay [10], 2.35%; in [11], 7.59%; in [12], -0.04%. Further, the inhibition is -0.31% in [13]; 3.92% in assay [14]; 18.4% in assay [15]; 4.88% in assay [16]; 7.08% in assay [17]; 0.17% in [18]. Besides, the inhibition in assay [19] was 0.64%; in assay [20], -0.58%.
